For 53 compounds, activity change, negative = inhibition results are on record in PubChem BioAssay AID1259421 (Broad Institute, 2018).

The structures appear in SMILES notation. Where “and” joins values, the source holds several entries; their conditions need not be identical. Identical values can stand only once. About 610 (9.5%) of roughly 6,400 compounds were called active. Rule as the data show it: active = activity change below about -70%; inconclusive = no clear call, values can overlap the other calls; inactive = above that. Shown is part of a subset that was picked to be rich in actives. Some structures have more than one record in an assay (separate samples or runs), and their calls can disagree.

The nature of this assay: Toxoplasma gondii ME49Luc growth in HeLa cells, luciferase, no IFN-y, primary screen (AID 1259421). The note with it: T. gondii ME49Luc in HeLa, 72 h, stronger effect = lower value, concentration not given here.
For the compound `CO[C@@H]1[C@@H](O[C@@H]2O[C@H](C)[C@@H](O[C@H]3C[C@@](C)(OC(=O)CC(C)C)[C@@H](O)[C@H](C)O3)[C@H](N(C)C)[C@H]2O)[C@@H](CC=O)C[C@@H](C)[C@@H](O)/C=C/C=C/C[C@@H](C)OC(=O)C[C@H]1OC(C)=O`, the activity change, negative = inhibition was -10.6% (inactive).
As to `CC(C)CC(NC(=O)N1CCCCCC1)C(=O)NC(Cc1cn(C)c2ccccc12)C(=O)NC(Cc1ccccn1)C(=O)O` (stereo not drawn), the activity change, negative = inhibition is 5.64% (inactive).
Next, `COc1cc2nccc(Oc3ccc(NC(=O)Nc4ccc(F)cc4F)c(F)c3)c2cc1OC`: -38.1% (inactive); `CCCCC/C=C\C/C=C\CCCCCCCC(=O)NCCCC(=O)O`: 8.14% (inactive).
With `C=CCn1c(=O)c2cnc(Nc3ccc(N4CCN(C)CC4)cc3)nc2n1-c1cccc(C(C)(C)O)n1` the figure was -82.2% (active); with `Cc1cc(-c2ncc(CC(=O)Nc3ccc(-c4cnccn4)cn3)cc2C)ccn1`, 5% (inactive).
Turning to `COc1cc2c(cc1OC)Cc1cc(OC)c(OC)cc1Cc1cc(OC)c(OC)cc1C2`, the activity change, negative = inhibition is 6.34% (inactive).
With `O=C(N/N=C/c1ccccc1O)c1ccccc1O` the figure was -88% (active) and -86.5% (active).
With `O=c1c2c(c1=O)N(CCP(=O)(O)O)CCCN2` the figure was 4.23% (inactive).
With `CNc1cc2ncnc(Nc3cccc(Br)c3)c2cc1N` the figure was -8.12% (inactive).
Take `CC#CC1(O)CCC2C3CCC4=CC(=O)CCC4=C3C(c3ccc(N(C)C)cc3)CC21C` (stereo not drawn): the activity change, negative = inhibition is 32.4% (inactive).
With `O=C(c1cncc(Br)c1)N1CCC(N2CCCC2)CC1` the figure was 15.9% (inactive); with `C[C@@H]1CC[C@]2(C(=O)O)CC[C@]3(C)C(=CCC4[C@@]5(C)CC[C@H](O)C(C)(C)C5CC[C@]43C)C2[C@H]1C` (stereo partly drawn), 8.22% (inactive); with `CC(C)(C)NCC(O)COc1ccc(NC(=O)NC2CCCCC2)cc1` (stereo not drawn), 3.16% (inactive).
For the compound `Cc1cc(Nc2cc(N3CCN(C)CC3)nc(Sc3ccc(NC(=O)C4CC4)cc3)n2)n[nH]1`, the activity change, negative = inhibition is -15.4% (inactive) and -14.2% (inactive) and -8.95% (inactive).
With `S=c1[nH]c2ccccc2s1` the figure was 14.8% (inactive) and 4.19% (inactive); with `CCC(=O)N1CCN(c2ccc(-n3c(=O)ccc4cnc5ccc(-c6cnc7ccccc7c6)cc5c43)cc2C(F)(F)F)CC1`, -56% (inactive); with `C[C@]12CCC(=O)C=C1CCC1C2[C@@H](O)C[C@@]2(C)C1CC[C@]2(O)C(=O)COC(=O)CCC(=O)O` (stereo partly drawn), -4.51% (inactive) and -4.05% (inactive).
Next, `Nc1nc2c(c(=O)[nH]1)N(C=O)[C@@H](CNc1ccc(C(=O)N[C@@H](CCC(=O)O)C(=O)O)cc1)CN2`: 22.2% (inactive); `Nc1ncnc2c1c(-c1cnc3[nH]ccc3c1)nn2C1CCCC1`: -82.4% (active).
Next, `O=C(O)CC(S)C(=O)O` (stereo not drawn): 11.1% (inactive); `Cc1cc(=O)c(C(=O)N[C@@H](C(=O)N[C@@H]2C(=O)N3C(C(=O)O)=C(CSc4nnnn4C)CS[C@H]23)c2ccc(O)cc2)c[nH]1`: 9.23% (inactive); `O=c1c2ccccc2oc2ccccc12`: 16.7% (inactive).
For the compound `N#C/C(=C1/SCC(c2ccccc2Cl)S1)n1ccnc1` (stereo not drawn), the activity change, negative = inhibition was 12.5% (inactive).
Next, `CC(C)(C)C(=O)OCOP(=O)(COCCn1cnc2c(N)ncnc21)OCOC(=O)C(C)(C)C`: -84.5% (active) and -86.9% (active).
With `CCN(CC)S(=O)(=O)c1ccc(C(=O)O)cc1`, the activity change, negative = inhibition is -0.641% (inactive) and 12.4% (inactive).
With `CCc1cc(C(C)=O)c(O)cc1OCCCCCC(C)(C)c1nn[nH]n1` the figure was 50.8% (inactive) and 31.2% (inactive); with `O=C1c2ccccc2-n2c1nc1ccccc1c2=O`, -48.4% (inactive); with `COc1cc(-c2ncn(/C=C\C(=O)OC(C)C)n2)cc(C(F)(F)F)c1`, -86.8% (active).
Next, `CN(C)[C@@H](CCOc1cccc2ccccc12)c1ccccc1`: 16.9% (inactive).
`O[n+]1ccccc1[S-].O[n+]1ccccc1[S-].[Zn+2]`: the activity change, negative = inhibition is -66.7% (inactive).
Consider `CC(=O)O[C@@H]1CC2C(C)(C)[C@H](O)CC[C@]2(C)C2CC[C@@]3(C)[C@H](c4ccoc4)OC(=O)C4OC43[C@@]21C` (stereo partly drawn), for which the activity change, negative = inhibition was 14.1% (inactive).
With `CCCNC(C)C(=O)Nc1c(C)csc1C(=O)OC` (stereo not drawn) the figure was 20% (inactive); with `COc1ccc(C(=O)NCc2ccc(OCCN(C)C)cc2)cc1OC`, -2.71% (inactive).
Next, `c1cnc2cc3c(cc2n1)C1CNCC3C1`: 5.57% (inactive); `c1ccc(CNc2nc(NCc3ccccc3)c3ccccc3n2)cc1`: -83.6% (active); `Cc1ccccc1C(=O)Nc1ccc(C(=O)N2CCCC(O)c3cc(Cl)ccc32)c(C)c1` (stereo not drawn): 7.82% (inactive).
In the case of `Nc1[nH]nc2nnc(-c3c(-c4ccccc4)nn4ccccc34)cc12`, the activity change, negative = inhibition was -19.2% (inactive).
Take `CC(=O)C1C(=O)[C@@H]2[C@H]3c4c[nH]c5cccc(c45)C[C@H]3C(C)(C)N2C1=O` (stereo partly drawn): the activity change, negative = inhibition is -78.3% (active) and -0.858% (inactive).
With `COC(=O)N[C@H](C(=O)N1CC2(CC2)C[C@H]1c1ncc(-c2ccc3c(c2)C(F)(F)c2cc(-c4ccc5nc([C@@H]6[C@H]7CC[C@H](C7)N6C(=O)[C@@H](NC(=O)OC)C(C)C)[nH]c5c4)ccc2-3)[nH]1)C(C)C` the figure was -11.8% (inactive); with `CS(=O)(=O)Nc1c(O)ccc2c1CCCC2C1=NCCN1` (stereo not drawn), 15.3% (inactive) and 0.146% (inactive); with `COc1cc(OC)c(C(C)=O)c(O)c1C`, 2.79% (inactive).
Turning to `CCC(=O)O[C@@H](OP(=O)(CCCCc1ccccc1)CC(=O)N1C[C@H](C2CCCCC2)C[C@H]1C(=O)O)C(C)C` (stereo partly drawn), the activity change, negative = inhibition is 11.7% (inactive).
Next, `COc1c2ccoc2nc2c(OC)c(OCC(O)C(C)(C)O)ccc12` (stereo not drawn): 7.33% (inactive).
With `Cc1c(NC(=O)c2cc3c(s2)CCCC3)cccc1-c1cn(C)c(=O)c(Nc2ccc(C3C(=O)N(C)CCN3C)cc2)n1` (stereo not drawn) the figure was 97.9% (inactive); with `COC(=O)C[C@H]1C(C)(C)C(=O)[C@@H]2CC3=C4CC(=O)O[C@@H](c5ccoc5)[C@]4(C)CCC3[C@@]1(C)C2=O` (stereo partly drawn), -15.9% (inactive).
With `N#C/C(=C\c1ccc(O)c(O)c1)C(N)=O` the figure was 16.2% (inactive) and 6.7% (inactive); with `OC(c1ccccc1)(c1ccccc1)C12CC[N+](CCOCc3ccccc3)(CC1)CC2`, 13.9% (inactive).
Regarding `COc1ccc(NC(=O)c2ccc(C(=N)N(C)C)cc2)c(C(=O)Nc2ccc(Cl)cn2)c1`, the activity change, negative = inhibition is -0.285% (inactive).
With `COc1ccc(CCN(C)CCCOc2ccc(S(=O)(=O)c3c(C(C)C)c4ccccc4n3C)cc2)cc1OC` the figure was -76.5% (active); with `C[C@H](Oc1ccc(S(C)(=O)=O)cc1C(=O)N1CCN(c2ncc(C(F)(F)F)cc2F)CC1)C(F)(F)F`, -27.8% (inactive).
On to `CC[C@@H]1C(=O)N(C)c2cnc(Nc3ccc(C(=O)NC4CCC(N5CCN(CC6CC6)CC5)CC4)cc3OC)nc2N1C(C)C` (stereo partly drawn), for which the activity change, negative = inhibition is -84.3% (active).
As to `COc1ccc(Cl)cc1NC(=O)Nc1cc(C)nc2ccccc12`, the activity change, negative = inhibition is -81.5% (active) and -81.1% (active).
